Results as given in PubChem BioAssay (EPA / NIEHS).
Calls of active or inactive are those of the source. How the source made its calls: active means hit-call score of the fitted dose curve at least 0.9, where 1 is the maximum; inactive means score below 0.9.

Biological target: Myc proto-oncogene protein (Homo sapiens) (UniProt P01106)
Assay: ATG_Myc_CIS: Attagene CIS-FACTORIAL HepG2 Assay for human Myelocytomatosis (Myc) Proto-Oncogene Transcription Factor (AID 2282990)
Conditions: HepG2, Attagene cis-reporter transcription factor activity; actives raise or lower the signal
Experimental: ATG_CIS is a cell-based, multiplexed-readout assay that uses HepG2, a human liver cell line, with measurements taken at 24 hours after chemical dosing in a 24-well plate.ATG_Myc_CIS is one of 52 assay component(s) measured or calculated from the ATG_CIS assay. It is designed to make measurements of mRNA induction, a form of inducible reporter, as detected with fluorescence intensity signals by Reverse transcription polymerase chain reaction (RT-PCR) and Capillary electrophoresis technology.Data from the assay component ATG_Myc_CIS was analyzed into 1 assay endpoint. This assay endpoint, ATG_Myc_CIS, was analyzed with bidirectional fitting relative to DMSO as the negative control and baseline of activity. Using a type of inducible reporter, measures of mRNA for gain or loss-of-signal activity can be used to understand the reporter gene at the transcription factor-level as they relate to the gene MYC. Furthermore, this assay endpoint can be referred to as a primary readout, because this assay has produced multiple assay endpoints where this one serves a reporter gene function. To generalize the intended target to other relatable targets, this assay endpoint is annotated to the dna binding intended target family, where the subfamily is basic helix-loop-helix leucine zipper.
Human liver HepG2 cells are transiently transfected with multiple reporter transcription units (MRTUs) in 6-well plates using FuGene 6 reagent (Roche; 3 ml FuGene/1 mg DNA). The MRTU constructs are regulated by a cis-regulating element (promoter). […] A major difference between the CIS and TRANS system is that in CIS activities of endogenous TFs are measured, whereas the TRANS assay evaluates changes in activities of exogenous, chimeric NR-Gal4 proteins. […] At the end of 24 hour incubation, total RNA was isolated using TriZol reagent (Invitrogen). The isolated RNA is then reverse-transcribed using oligo(dT) primer and Mo-MLV reverse transcriptase (Invitrogen) with DNAse I (Ambion) treatment for 30 min. The one-tenth of the produced cDNA was amplified by PCR using Taq DNA polymerase (Invitrogen) and two reporter sequence-specific primers. The PCR products were fluorescently labeled by primer extension with 6-arboxyfluorescein (6-FAM) 5'-labeled reporter sequence-specific primer (2 min at 95 C, 20 s at 68 C and 10 min at 72 C) and these products were digested with 5U of HpaI (New England Biolabs) for 2h at 37 C. The fragments were purified using Qiaquick PCR columns (Qiagen), analyzed on an ABI 3130xL genetic analyzer (Applied Biosystems) with peak positions identified by using a set of X-rhodamine (ROX)-labeled MapMarker1000 molecular weight standards (BioVentures). The raw capillary electrophoresis data was processed using Attagraph software (Attagene).

Chain of Myc proto-oncogene protein (Homo sapiens) (P01106 whole entry, looked up): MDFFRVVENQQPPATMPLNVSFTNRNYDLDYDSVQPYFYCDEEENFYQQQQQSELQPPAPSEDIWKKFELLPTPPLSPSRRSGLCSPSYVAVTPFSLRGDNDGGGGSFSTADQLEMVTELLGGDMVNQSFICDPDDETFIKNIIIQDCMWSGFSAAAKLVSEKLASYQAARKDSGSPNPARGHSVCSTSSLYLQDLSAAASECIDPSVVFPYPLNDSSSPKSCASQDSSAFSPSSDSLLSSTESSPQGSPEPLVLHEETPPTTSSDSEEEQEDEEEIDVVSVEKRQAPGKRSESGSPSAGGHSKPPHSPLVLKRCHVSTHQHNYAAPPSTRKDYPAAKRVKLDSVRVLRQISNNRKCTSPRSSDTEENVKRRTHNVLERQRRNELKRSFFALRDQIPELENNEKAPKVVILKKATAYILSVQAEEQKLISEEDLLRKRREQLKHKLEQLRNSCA

outcome, inactive:
CCCOC(=O)CCCCC(=O)OCCC
Cc1ccccc1C
Cc1cccc(C(=O)O)c1
CC(C)=CCC[C@H](C)CCO
CCCCCCCCCCCCCCCC(=O)OCC
COC(=O)c1cc(Cl)ccc1[N+](=O)[O-]
CCC(C)OC(=O)c1ccc(O)cc1 (stereo not given)
CC(=O)OCCC1CCCCC1
CCOC(F)(F)C(F)(F)C(F)(F)C(F)(F)F
COC(F)(F)C(F)(C(F)(F)F)C(F)(F)F
CCCCCCCC/C=C\CCCCCCCC(=O)OCCO
CCN(Cc1cccc(S(=O)(=O)O)c1)c1ccc(C(=C2C=CC(=[N+](CC)Cc3cccc(S(=O)(=O)[O-])c3)C=C2)c2ccccc2)cc1
COC(=O)c1sccc1S(N)(=O)=O
CC(C)C(=O)C(C)C
c1c[nH]cn1
CC=CC(=O)N(CC)c1ccccc1C
O=[N+]([O-])c1ccc(CO)cc1
O=CC1CC1
CC[C@H]1OC(=O)[C@H](C)[C@@H](O[C@H]2C[C@@](C)(OC)[C@@H](O)[C@H](C)O2)[C@H](C)[C@@H](O[C@@H]2O[C@H](C)C[C@H](N(C)C)[C@H]2O)[C@](C)(O)C[C@@H](C)C(=NOCOCCOC)[C@H](C)[C@@H](O)[C@]1(C)O
CCCCCCCCCCc1ccccc1
CC(C)(C)c1ccc(N)cc1
C=C1[C@H]2CC[C@@H]3[C@H]2C(C)(C)CCC[C@]13C
Cc1cc(C)c(C)c(C)c1
O=S(=O)(O)c1ccccc1C=Cc1ccc(-c2ccc(C=Cc3ccccc3S(=O)(=O)O)cc2)cc1
CCOc1nc(F)cc2nc(S(=O)(=O)Nc3c(Cl)cccc3C(=O)OC)nn12
C=CC(C)(CCC=C(C)C)OC(=O)C(C)C (stereo not given)
C=C(C)[C@@H]1CCC2=CCC[C@@H](C)[C@]2(C)C1
O=C(O)CC(C(=O)O)C(CC(=O)O)C(=O)O (stereo not given)
CCCCCCCCC(=O)OCC
C=C(C)[C@H]1CC=C(C)CC1
O=C(/C=C/C=C/c1ccc2c(c1)OCO2)N1CCCCC1
CC1(C)S[C@@H]2[C@H](NC(=O)COc3ccccc3)C(=O)N2[C@H]1C(=O)O
Nc1cccc(C(F)(F)F)c1
NC(=O)C1CO1 (stereo not given)
Clc1nc2ccccc2s1
C[Si](C)(CCCN)O[Si](C)(C)CCCN
C=CC(C)(C)C
CC=CC(F)(F)C(F)(F)C(F)(F)F
CCO[Si](C)(OCC)OCC
CC1=CC[C@H]2C[C@@H]1C2(C)C
